The panel holds about 83,000 compounds, 20% with a hit somewhere; the sample as a whole holds those more often.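 Activity criterion: percent growth below 10, measured after cells in 96-well plates were exposed to a single compound concentration for 48 hours.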 A number with no mark means an inactive call. Active and inactive are the calls of the source.

These results are taken from PubChem BioAssay (NCI).

Test in all cases: NCI-60 one-dose screen, 48 h (100 = growth as untreated, 0 = no growth, -100 = all killed)
What all share (conditions): 10 µM unless noted

Assay [1] relates to DU-145 prostate.
Assay [2] concerns K-562 leukemia.
The subject of assay [3] is MALME-3M melanoma.
Assay [4] concerns MDA-MB-231 breast.
Assay [5] concerns RXF 393 renal.
Assay [6] deals with SF-268 CNS.
In assay [7] the test system is SF-295 CNS.
The test system of assay [8] is SF-539 CNS.
The subject of assay [9] is UACC-257 melanoma.
For assay [10], the system named is M14 melanoma.

As to `COc1ccc([C@H]2C(C(=O)c3ccc(Cl)cc3)C3(N[C@@H]2c2ccccc2)C(=O)Nc2ccccc23)cc1` (stereo not given in full), the growth in assay [1] is 52%; in [2], 18.8%; in assay [3] it was 32.2%; in assay [4], 25.8%; in assay [5], 15.8%; in assay [6], 37.3%. In addition, the growth in assay [7] was 15.2%; in assay [8], 34.5%; in assay [9] it was 44%; in [10] it was 53%.

On to `COc1ccc(N=Nc2c(N)nn3c(-c4ccc(OC)c(OC)c4)ccnc23)cc1`, for which the growth in assay [1] is 79.2%; in [2] it was 80.2%; in assay [3], 78.4%; in [4], 81.1%; in assay [5] it was 65.2%; in [6], 87.2%. The growth is 65.6% in [7], 20.6% in [8], 99.3% in [9] and 62.5% in assay [10].

With `Cc1ccc(N=Nc2c(N)nn3c(-c4cc5cc(Br)ccc5oc4=O)ccnc23)cc1`, the growth was 52.8% in assay [1]; 64.4% in assay [2]; 82% in [3]; -11.1% (active) in assay [4]; -3.16% (active) in assay [5]; 16% in [6]. For the same compound, the growth in [7] is 49%; in [8] it was -46.5% (active); in assay [9], 121%; in [10], 65.1%.

On to `COc1ccc2[nH]cc(-c3cc4nc(-c5cn(C)c6ncccc56)cc(N)n4n3)c2c1`, for which the growth is 9.07% (active) in assay [1]; -31.7% (active) in assay [2]; -60.6% (active) in assay [3]; -58.4% (active) in assay [4]; -62.3% (active) in assay [5]; 32.8% in assay [6]. Besides, the growth was -71.4% (active) in [7], -93.6% (active) in assay [8], 72.7% in assay [9] and -49.5% (active) in assay [10].

Take `C=CC(=O)Nc1ccc(C(=O)/C=C/c2ccc(N(C)C)cc2)c(O)c1`: the growth in assay [1] is 7.83% (active); in [2], 12%; in [3], 3.17% (active); in assay [4] it was 26.9%; in assay [5], -63.8% (active); in assay [6] it was 21.5%. Further, the growth is 13.1% in [7], -21.8% (active) in assay [8], 0.649% (active) in assay [9] and -5.06% (active) in assay [10].

Turning to `N#CC1=C(c2ccco2)Nc2c(c(-c3ccccc3)nn2-c2ccccc2)C12C(=O)Nc1ccc(Br)cc12` (stereo not given), the growth is 70.5% in assay [1]; 21.2% in assay [2]; 90.7% in [3]; 33.2% in assay [4]; 70.2% in assay [5]; 49.1% in assay [6]. For the same compound, the growth in assay [7] is 72.5%; in assay [8], -33% (active); in assay [9], 73.1%; in [10], 42%.

As for `CS(=O)(=O)Nc1cc(-c2ccc3ncnc(N4CCc5cc(F)c(Cl)cc54)c3c2)cnc1Cl`, the growth in [1] is 10.5%; in assay [2], 35.8%; in [3] it was -21.2% (active); in [4], -17.8% (active); in assay [5], -5.59% (active); in assay [6] it was 14.9%. Also, the growth in [7] was -23.8% (active); in assay [8] it was -22.7% (active); in assay [9], -2.81% (active); in assay [10] it was 9.59% (active).

As to `N#CC1=C(c2ccco2)Nc2c(c(-c3ccccc3)nn2-c2ccccc2)C12C(=O)Nc1ccc(Cl)cc12` (stereo not given), the growth is 42.3% in assay [1]; 9.86% (active) in assay [2]; 22.3% in assay [3]; -4.25% (active) in [4]; 57.9% in assay [5]; 11% in assay [6]. The growth in [7] was 6.91% (active); in assay [8], -30.3% (active); in assay [9], 56.4%; in assay [10], 22.4%.

Take `CC1=C(C(=O)OC(C)C)C(c2ccc(O)cc2)NC(=O)N1` (stereo not given): the growth in [1] is 111%; in assay [2], 98.5%; in [3], 102%; in assay [4], 101%; in assay [5], 104%; in assay [6] it was 115%. Also, the growth in assay [7] was 105%; in [8], 101%; in assay [9] it was 96.5%; in assay [10], 99.8%.

Turning to `CC1CCc2c(sc3nc(SCC(=O)c4cccc(Br)c4)n(-c4ccccc4)c(=O)c23)C1` (stereo not given), the growth is 20.3% in assay [1]; 43.3% in [2]; 97.5% in assay [3]; 32.3% in assay [4]; 90.9% in [5]; 64.9% in assay [6]. The growth in assay [7] is 47.2%; in assay [8], 18.3%; in assay [9] it was 91.1%; in [10], 55.4%.

For `ClC(Cn1ncc2c(Nc3cccc(Br)c3)nc(SCCN3CCOCC3)nc21)c1ccc(Br)cc1` (stereo not given), the growth in [1] was 28.6%; in [2], -37.7% (active); in assay [3], -38% (active); in [4], -51.8% (active); in assay [5] it was -62.2% (active); in assay [6] it was 44.7%. The growth is -71.3% (active) in assay [7], -79.1% (active) in assay [8], -42.8% (active) in assay [9] and -19.5% (active) in assay [10].

Turning to `FC(F)(F)c1cc2c(Cl)ncnc2n1CCN1CCOCC1`, the growth was 73.6% in assay [1]; 0.361% (active) in assay [2]; 88.1% in assay [3]; 56.4% in assay [4]; 100% in assay [5]; 64.5% in [6]. The growth in assay [7] is 86.7%; in [8], 87%; in [9] it was 75.5%; in [10], 44.9%.

As for `COc1cccc2nc(Nc3cccc(NC(=O)c4ccc(CN5CCN(C)CC5)c(C(F)(F)F)c4)c3)ccc12`, the growth in assay [1] is -83.5% (active); in [2], 2.54% (active); in [3], -96.4% (active); in assay [4], -97.9% (active); in assay [5] it was -98.5% (active); in assay [6], -54.4% (active). Moreover, the growth in assay [7] was -95.1% (active); in assay [8], -100% (active); in assay [9] it was -83.1% (active); in assay [10], -85.2% (active).
